This is part of a sample that, as a whole, favours compounds with a hit. Of some 83,000 tested, about 20% had one in any assay.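 Results are percent growth after 48 hours of single-concentration exposure. 100 means growth as in untreated cells, lower positive values show inhibition; negative values down to -100 show cell death.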 Active and inactive are the calls of the source. How the source made its calls: active means growth percent below 10; inactive means the rest.
What follows are compounds tested on CAKI-1 renal (assay: NCI-60 one-dose screen, 48 h (100 = growth as untreated, 0 = no growth, -100 = all killed)). Conditions: 10 µM unless noted.
`COc1ccc(/C=C/C(c2cc(OC)c(OC)c(OC)c2)n2cncn2)cc1O` (stereo not drawn) was tested, and the growth was 34.5% (inactive). `COc1ccc(-c2cn(Cc3cc4ccccc4s3)nn2)cc1OCCN1CCCCC1` was tested, and the growth was 78.9% (inactive). In the case of `COc1ccc(-c2nc3c(c(-c4ccc(Cl)cc4)nn3-c3ccccc3)c(-c3ccccc3)c2C#N)cc1`, the growth is reported as 94.8% (inactive). `COc1ccc2c(c1)CC[C@@H]1[C@@H]2CC[C@]2(C)C3C(=CC(COC(C)=O)C4C(=O)N(c5ccc(Cl)cc5)C(=O)C43)C[C@@H]12` (stereo partly drawn) was tested, and the growth was 108% (inactive). For `COc1cc(/C=C/C(=O)N2CCN(C(=O)c3cc(OC)c(OC)c(OC)c3)CC2)ccc1OCCCOc1cc2c(cc1OC)C(=O)N1CCC[C@H]1C=N2`, the growth was 3.12% (active). `CSc1nc2ccc(C)cc2cc1/C=C1/C=C(c2ccccc2)NC1=O` was tested, and the growth was 5.73% (active). For `Cc1ccc2c(c1)sc1nc(-c3c[nH]c4ccccc34)c(Nc3ccccc3)n12`, the growth was 79.8% (inactive). With `N=C(N)c1ccc(-c2ccc(-c3ccccc3)o2)o1` the growth was 37.4% (inactive). With `CN1C(=O)N2CN3CCCN(C3)CN3C(=S)NC1C23` (stereo not drawn) the growth was 98% (inactive). With `Clc1ccc(-c2cc(-c3ccccc3)nc(N3CCN(CCCNc4ccnc5cc(Cl)ccc45)CC3)n2)cc1` the growth was -31.5% (active). With `COc1cc(/C=C/c2cc(/C=C/c3ccc(O)c(OC)c3)n(C(=O)Nc3ccc(Cl)cc3)n2)ccc1O` the growth was 0.131% (active). For `N#Cc1c(-c2ccccc2)nc2c(c(-c3ccc(Cl)cc3)nn2-c2ccccc2)c1-c1ccc([N+](=O)[O-])cc1`, the growth was 79% (inactive). For `COc1ccc(Oc2ccc(/C=C/C(=O)c3cc4ccccc4oc3=O)cc2)cc1`, the growth was 74.8% (inactive). In the case of `O=[N+]([O-])c1c(O)c(Cl)cc(Cl)c1Cl`, the growth is reported as 102% (inactive). `O=S(O)c1cc(Cl)cc(Cl)c1OCc1ccccc1` was tested, and the growth was 99% (inactive). `Cc1oc(-c2ccc(Cl)cc2)nc1C1=NN(C(=O)c2ccncc2)C(c2ccccc2)C1` (stereo not drawn) was tested, and the growth was 76% (inactive). With `CS(=O)(=O)c1ccc(-c2nc3ccccc3n2CC(=O)N/N=C/c2ccccc2)cc1` the growth was 89.4% (inactive). `CCCn1c(=S)sc2c(NNC(C)=O)nc(C)nc21` was tested, and the growth was 70.7% (inactive). In the case of `N#CSc1c[nH]c2ccc(/C=C/C(=O)/C=C(O)/C=C/c3ccc4[nH]cc(SC#N)c4c3)cc12`, the growth is reported as 11.9% (inactive). For `Fc1cccc(-c2nc(-c3c[nH]c4ncccc34)cs2)c1`, the growth was -11.1% [100 µM] (active). With `COc1ccc(Oc2ccc(/C=C/C(=O)c3ccc(OC)c(OC)c3)cc2)cc1` the growth was 85.5% (inactive). With `CCCCn1c(NC(C)=O)c(S(=O)(=O)c2ccccc2)c2nc3ccccc3nc21` the growth was 104% (inactive). `COc1cc(O)c2c(=O)c3c(CC=C(C)C)cc(OC)c(O)c3oc2c1` was tested, and the growth was 44% (inactive). `CC12OC(CC(O)C1O)n1c3ccccc3c3c4c(c5c6ccccc6n2c5c31)C(=O)N(CCN1CCCC1)C4=O` (stereo not drawn) was tested, and the growth was 15.4% (inactive). `C=C1CC[C@@H]2C(C)(C)[C@H](O)CC[C@@]2(C)[C@@H]1COc1ccc2ccc(=O)oc2c1` was tested, and the growth was 39.6% (inactive). In the case of `COc1c2c(cc3c1C(=O)N[C@@H]1[C@@H](O)[C@@H](O)[C@H](O)C[C@@H]31)OCCO2`, the growth is reported as 94% (inactive). `C=C1C(=O)O[C@H]2[C@H]1CC/C(COC(=O)NCc1ccc(Cn3c(=O)sn(-c4ccccc4)c3=O)cc1)=C\CC[C@@]1(C)O[C@@H]21` was tested, and the growth was 15.6% (inactive). For `Cc1nc2sc(C(=O)Nc3ccccn3)c(N)c2cc1C(C)O` (stereo not drawn), the growth was 85.5% (inactive). With `c1cc(OCCN2CCCC2)ccc1CNc1ccc2nc(CCC3CCCCC3)[nH]c2c1` the growth was 4.69% (active). For `Cc1nc([P+](c2ccccc2)(c2ccccc2)c2ccccc2)c(N2CCCCC2)o1`, the growth was 78% (inactive). With `COc1cc(/C=N/NC(=O)c2ccc(-n3cc(-c4ccccc4)nn3)cc2)cc(OC)c1OC` the growth was 65.3% (inactive). In the case of `C=CN(C(=O)N1CCN(c2cc3c(cc2F)c(=O)c(C(=O)O)cn3C2CC2)CC1)c1nc(-c2ccc(Cl)cc2)cs1`, the growth is reported as 2.83% (active). `COc1ccccc1/C=C/C(=O)Nc1ccc(F)cc1` was tested, and the growth was 90.7% (inactive). For `CC(C)c1ccc2c(c1)CC[C@H]1[C@](C)(C(=O)OCC#CCN3CCCC3)CCC[C@]21C`, the growth was 94.5% (inactive). In the case of `COc1ccc2c(O)c(/C=C3\N=Nc4ncccc43)oc2c1C[C@@H]1CCNC[C@H]1F`, the growth is reported as 1.53% (active). In the case of `c1ccc2cc(Cn3cc(CSc4nc5ccccc5s4)nn3)ccc2c1`, the growth is reported as 83.3% (inactive). With `COCC(=O)Oc1cc(-c2ccc(C)cc2C)c(OC(=O)COC)c(-c2ccc(C)cc2C)c1` the growth was 9.83% (active). With `Cc1nc2ccccc2c(/C=C/c2ccc(F)cc2)c1C(=O)/C=C/c1ccccc1` the growth was 24.7% (inactive). `O=C1C=C(SCCO)C(=O)c2ccccc21` was tested, and the growth was 47.5% (inactive).

These compounds were tested on A498 renal in the same assay as above. Conditions: 10 µM unless noted.
In the case of `COc1ccc(/C=C/C(c2cc(OC)c(OC)c(OC)c2)n2cncn2)cc1O` (stereo not drawn), the growth is reported as 19.8% (inactive). In the case of `COc1ccc(-c2cn(Cc3cc4ccccc4s3)nn2)cc1OCCN1CCCCC1`, the growth is reported as -1.93% (active). For `COc1ccc(-c2nc3c(c(-c4ccc(Cl)cc4)nn3-c3ccccc3)c(-c3ccccc3)c2C#N)cc1`, the growth was 111% (inactive). `COc1ccc2c(c1)CC[C@@H]1[C@@H]2CC[C@]2(C)C3C(=CC(COC(C)=O)C4C(=O)N(c5ccc(Cl)cc5)C(=O)C43)C[C@@H]12` (stereo partly drawn) was tested, and the growth was 108% (inactive). `COc1cc(/C=C/C(=O)N2CCN(C(=O)c3cc(OC)c(OC)c(OC)c3)CC2)ccc1OCCCOc1cc2c(cc1OC)C(=O)N1CCC[C@H]1C=N2` was tested, and the growth was -55.8% (active). In the case of `CSc1nc2ccc(C)cc2cc1/C=C1/C=C(c2ccccc2)NC1=O`, the growth is reported as 41.7% (inactive). `Cc1ccc2c(c1)sc1nc(-c3c[nH]c4ccccc34)c(Nc3ccccc3)n12` was tested, and the growth was 109% (inactive). For `N=C(N)c1ccc(-c2ccc(-c3ccccc3)o2)o1`, the growth was 48.7% (inactive). `CN1C(=O)N2CN3CCCN(C3)CN3C(=S)NC1C23` (stereo not drawn) was tested, and the growth was 98.9% (inactive). `Clc1ccc(-c2cc(-c3ccccc3)nc(N3CCN(CCCNc4ccnc5cc(Cl)ccc45)CC3)n2)cc1` was tested, and the growth was 69.5% (inactive). With `COc1cc(/C=C/c2cc(/C=C/c3ccc(O)c(OC)c3)n(C(=O)Nc3ccc(Cl)cc3)n2)ccc1O` the growth was -0.596% (active). In the case of `N#Cc1c(-c2ccccc2)nc2c(c(-c3ccc(Cl)cc3)nn2-c2ccccc2)c1-c1ccc([N+](=O)[O-])cc1`, the growth is reported as 99.7% (inactive). With `COc1ccc(Oc2ccc(/C=C/C(=O)c3cc4ccccc4oc3=O)cc2)cc1` the growth was 121% (inactive). In the case of `O=[N+]([O-])c1c(O)c(Cl)cc(Cl)c1Cl`, the growth is reported as 110% (inactive). With `O=S(O)c1cc(Cl)cc(Cl)c1OCc1ccccc1` the growth was 80% (inactive). For `Cc1oc(-c2ccc(Cl)cc2)nc1C1=NN(C(=O)c2ccncc2)C(c2ccccc2)C1` (stereo not drawn), the growth was 78% (inactive). `CS(=O)(=O)c1ccc(-c2nc3ccccc3n2CC(=O)N/N=C/c2ccccc2)cc1` was tested, and the growth was 111% (inactive). With `CCCn1c(=S)sc2c(NNC(C)=O)nc(C)nc21` the growth was 78.1% (inactive). In the case of `N#CSc1c[nH]c2ccc(/C=C/C(=O)/C=C(O)/C=C/c3ccc4[nH]cc(SC#N)c4c3)cc12`, the growth is reported as 90.5% (inactive). In the case of `Fc1cccc(-c2nc(-c3c[nH]c4ncccc34)cs2)c1`, the growth is reported as 76.6% [100 µM] (inactive). With `COc1ccc(Oc2ccc(/C=C/C(=O)c3ccc(OC)c(OC)c3)cc2)cc1` the growth was 90.3% (inactive). In the case of `CCCCn1c(NC(C)=O)c(S(=O)(=O)c2ccccc2)c2nc3ccccc3nc21`, the growth is reported as 87.3% (inactive). In the case of `COc1cc(O)c2c(=O)c3c(CC=C(C)C)cc(OC)c(O)c3oc2c1`, the growth is reported as 31.1% (inactive). With `CC12OC(CC(O)C1O)n1c3ccccc3c3c4c(c5c6ccccc6n2c5c31)C(=O)N(CCN1CCCC1)C4=O` (stereo not drawn) the growth was 17.8% (inactive). For `C=C1CC[C@@H]2C(C)(C)[C@H](O)CC[C@@]2(C)[C@@H]1COc1ccc2ccc(=O)oc2c1`, the growth was 64.5% (inactive). In the case of `COc1c2c(cc3c1C(=O)N[C@@H]1[C@@H](O)[C@@H](O)[C@H](O)C[C@@H]31)OCCO2`, the growth is reported as 104% (inactive). For `C=C1C(=O)O[C@H]2[C@H]1CC/C(COC(=O)NCc1ccc(Cn3c(=O)sn(-c4ccccc4)c3=O)cc1)=C\CC[C@@]1(C)O[C@@H]21`, the growth was 127% (inactive). For `Cc1nc2sc(C(=O)Nc3ccccn3)c(N)c2cc1C(C)O` (stereo not drawn), the growth was 77.1% (inactive). For `c1cc(OCCN2CCCC2)ccc1CNc1ccc2nc(CCC3CCCCC3)[nH]c2c1`, the growth was 34.2% (inactive). In the case of `Cc1nc([P+](c2ccccc2)(c2ccccc2)c2ccccc2)c(N2CCCCC2)o1`, the growth is reported as 34.6% (inactive). In the case of `COc1cc(/C=N/NC(=O)c2ccc(-n3cc(-c4ccccc4)nn3)cc2)cc(OC)c1OC`, the growth is reported as 71.1% (inactive). For `C=CN(C(=O)N1CCN(c2cc3c(cc2F)c(=O)c(C(=O)O)cn3C2CC2)CC1)c1nc(-c2ccc(Cl)cc2)cs1`, the growth was 56% (inactive). For `COc1ccccc1/C=C/C(=O)Nc1ccc(F)cc1`, the growth was 102% (inactive). In the case of `CC(C)c1ccc2c(c1)CC[C@H]1[C@](C)(C(=O)OCC#CCN3CCCC3)CCC[C@]21C`, the growth is reported as 105% (inactive). For `COc1ccc2c(O)c(/C=C3\N=Nc4ncccc43)oc2c1C[C@@H]1CCNC[C@H]1F`, the growth was -32.1% (active). For `c1ccc2cc(Cn3cc(CSc4nc5ccccc5s4)nn3)ccc2c1`, the growth was 97.3% (inactive). `COCC(=O)Oc1cc(-c2ccc(C)cc2C)c(OC(=O)COC)c(-c2ccc(C)cc2C)c1` was tested, and the growth was 68.7% (inactive). `Cc1nc2ccccc2c(/C=C/c2ccc(F)cc2)c1C(=O)/C=C/c1ccccc1` was tested, and the growth was 55.5% (inactive). For `O=C1C=C(SCCO)C(=O)c2ccccc21`, the growth was 113% (inactive).
